Source: PubChem BioAssay AID1566 (Sanford-Burnham Center for Chemical Genomics, 2009)
Among all 290,000 compounds or so, about 1,800 (0.62%) were called active. The list comes from a sample in which actives are over-represented; it also holds similar structures and randomly drawn compounds. A number with no mark means an inactive call. Rule as the data show it: active = inhibition above about 50%; inactive = the rest.

Experiment: NOD2 signaling inhibitors, cell-based, luminescence, uHTS, HEK293 (AID 1566)
Details: HEK293 NOD2/NF-kB luciferase reporter, at 4 µM, hits give high values

| SMILES | inhibition |
| --- | --- |
| CCc1c(C)nc2c(Br)cccc2c1SCCC#N | 10.1% |
| Cc1ccc(NC(=O)Cc2ccccc2)c(C)c1 | -14.9% |
| O=[N+]([O-])c1ccc(-c2cnc3ccccc3n2)cc1 | -35.5% |
| O=C(CCl)Nc1cccc(Oc2cnccn2)c1 | -47.8% |
| COc1ccc(/C=N\Nc2ncc(F)c(N3CCOCC3)n2)cc1OC | 3.5% |
| COc1ccc(CC(NC(C)=O)C(=O)NC2CCN(C(=O)C3CCCCC3)CC2)cc1OC (centres undefined) | 13.5% |
| O=C1/C(=C\c2cccc(O)c2O)SC(=S)N1Cc1ccccc1 | 7.8% |
| Cc1nc(SCC(=O)Nc2ccnc3ccccc23)n[nH]1 | 17.9% |
| O=C(O)CSCC(=O)Nc1ccc(C2CCCCC2)cc1 | 73.5% (active) |
| O=C(Cn1nnc(N2CCCC2)n1)N/N=C/c1ccc(Cl)cc1 | -2.3% |
| Cc1cccc(-n2ncc3c(NC4CCCCC4)ncnc32)c1 | 7.4% |
| C/C(Cn1nnc([N+](=O)[O-])n1)=N\NC(=O)c1cccc(Cl)c1 | 48.8% |
| O=C(Nc1cccc(C(F)(F)F)c1)C1CCN(S(=O)(=O)c2ccc(N3CCCC3=O)cc2)CC1 | 34.8% |
| C=CCn1c(C)cc(C2=NNC(=Nc3ccc(C)cc3)SC2)c1C | 3% |
| CCOc1ccc(/C=C2\SC(=S)NC2=O)cc1OC | -106% |
| Cc1ccc(/C=N/c2sc3c(c2C(N)=O)CCCC3)o1 | -59.1% |
| CCn1cc(CNC(=O)c2ccc3nc(Cc4ccc(OC)cc4)oc3c2)cn1 | 54.1% (active) |
| CCOC(=O)CSc1nc(Nc2ccc3c(c2)OCO3)c2ccccc2n1 | 85.7% (active) |
| Cc1ccccc1C(=O)Nc1ccc(N2CCN(C(=O)c3ccco3)CC2)cc1 | 3.9% |
| CC1(C)C2CCC1(CS(=O)(=O)NC1CCCC1)C(=O)C2 (centres undefined) | 17.9% |
| Cc1cc(Br)c(S(=O)(=O)NCc2ccncc2)cc1C | 48.6% |
| CCN1CCN(Cc2ccc(NC(=O)c3ccc(C)c(NC(=O)C(=O)c4c[nH]c5ccccc45)c3)cc2C(F)(F)F)CC1 | 57% (active) |
| COc1ccc(NC(=O)CS(=O)(=O)c2cn(CC(=O)N3CCCC3)c3ccccc23)c(OC)c1 | -10.2% |
| Cc1ccc(Oc2nc3ccccn3c(=O)c2/C=C(\C#N)C(=O)NC2CCS(=O)(=O)C2)c(C)c1 (centres undefined) | 0.4% |

| SMILES | inhibition |
| --- | --- |
| CC1(C)CC(=O)C=C(NCc2cccs2)C1 | 1.3% |
| O=C(CN1C(=O)c2ccccc2S1(=O)=O)c1cccc(Br)c1 | 0.6% |
| COCCn1c(Cc2cccn2C)nnc1SCC(=O)NCc1ccc2c(c1)OCO2 | 5.3% |
| Cc1cc(C(=O)CN2C(=O)c3ccccc3C2=O)c(C)n1Cc1cccs1 | 19% |
| COc1ccccc1C(CC(=O)Nc1ccc(Cl)cc1)c1ccc(OC(C)C)cc1 (centres undefined) | 2.5% |
| COc1cc(NC(=O)c2ccccc2)c(OC)cc1Cl | -0.5% |
| CS(=O)(=O)N(CC(=O)NCCSCc1ccccc1Cl)c1ccc(F)cc1 | 3% |
| Oc1ccc(Br)cc1CNc1nccs1 | -5.1% |
| CCN1CCN(c2ncnc3sc(C)c(-c4ccccc4)c23)CC1 | 35.6% |
| Cc1ccc(C)c(NC(=O)CCN2C(=O)c3ccccc3C2=O)c1 | -5.3% |
| C[C@]12CCC3C(CC[C@H]4CC(O)CC[C@]34C)C1CC/C2=N/NC(=O)c1ccncc1 (some centres undefined) | -5.7% |
| CCSC1=C(C#N)C2(CCCCC2)C(C#N)C(=O)N1 (centres undefined) | 10.3% |
| COc1ccc(/C=C/C(=O)Oc2ccc(C)cc2)cc1 | 7.2% |
| NC(=O)CN1CCN(CCN2C(=O)c3cccc4cccc(c34)C2=O)CC1 | 1.7% |
| CC(OC(=O)Cc1ccc(Cl)cc1)C(=O)NCCC1=CCCCC1 (centres undefined) | 17.9% |
| O=C(N/N=C/c1cccc(O)c1)c1ccc(COc2ccc3c(c2)CCC3)o1 | -30.7% |
| COC(=O)c1ccc2nc(NC(=O)CSCC(=O)OCC(=O)c3ccccc3)sc2c1 | -10.5% |
| CCCCn1c(N)c(N(CCOC)C(=O)c2ccc(Cl)c(S(=O)(=O)N3CCCC3)c2)c(=O)[nH]c1=O | -2.8% |
| COc1ccc(S(=O)(=O)Nc2nc3ccccc3nc2Nc2ccc3c(c2)OCO3)cc1 | 25.7% |
| O=C(c1ccncc1)c1ccc(NS(=O)(=O)c2ccc(Br)s2)cc1 | 23.1% |
| CN1CCN(CC(=O)Nc2ccccc2Oc2ccccc2)CC1 | 15.7% |
| COc1ccc(-c2csc(/C(C#N)=C\c3ccc(OC)c([N+](=O)[O-])c3)n2)cc1 | 25.7% |
| COCCn1c(C)cc(C2=NNC(=Nc3ccc(Cl)cc3Cl)SC2)c1C | 8.7% |
| COc1ccccc1N1CCN(C(=O)C2CCN(S(=O)(=O)c3ccc4c(c3)CC(C)N4C(=O)C3CC3)CC2)CC1 (centres undefined) | 27% |

| SMILES | inhibition |
| --- | --- |
| Cc1ccccc1C(=O)N1CCN(c2ccc(NC(=O)c3ccc4c(c3)OCO4)cc2)CC1 | -42.4% |
| Oc1ccc(N=Nc2ccc3c(c2)OCCO3)c2ncccc12 | -8.2% |
| NC(=O)c1cc([N+](=O)[O-])ccc1NCCN1C(=O)c2ccc(C(=O)O)cc2C1=O | 17.5% |
| CC(=O)c1cccc(NC(=O)C2C3CCC(C3)C2C(=O)O)c1 (centres undefined) | 4.1% |
| c1cc2c(cc1C1=NNC(=NC3CC3)SC1)OCCO2 | 85.7% (active) |
| Cc1cc(/C=C2\SC(=O)N(C)C2=O)c(C)n1-c1ccc(O)cc1 | 0.7% |
| CN1C/C(=C/c2cccnc2)C(=O)/C(=C/c2cccnc2)C1 | 10.1% |
| CC(c1cccnc1)N(C(=O)Nc1ccccc1)C1CCCCC1 (centres undefined) | -11.5% |
| COc1ccc(CCNC(=O)C2CCN(S(=O)(=O)c3ccc(-n4cnnn4)cc3)CC2)cc1OC | 6% |
| C=CCn1c(C)cc(C2=NNC(=NCC)SC2)c1C | 92.6% (active) |
| CC(Oc1cc(C(F)(F)F)cc(C(F)(F)F)c1)C(=O)NC(N)=O (centres undefined) | 11.1% |
| COc1ccccc1COc1ccc2c(C)c(CC(=O)O)c(=O)oc2c1C | 10.3% |
| CC(C)N=c1scc(-c2cccs2)n1/N=C/c1ccc(O)c(O)c1O | -1.3% |
| NC(=O)c1ccc(NC(=O)Cc2csc(-c3ccccc3)n2)cc1 | 8% |
| O=C(NCCNc1ccnc2cc(Cl)ccc12)c1ccccc1F | 54.8% (active) |
| O=c1c(Cl)c(N2CCOCC2)cnn1-c1nc2ccccc2[nH]1 | -110% |
| COc1cccc(N(CC(=O)NC2CCCC2)C(=O)CCC(=O)Nc2cc(C)on2)c1 | 2.5% |
| O=C(CSc1nc2ccccc2[nH]1)Nc1cccc(S(=O)(=O)N2CCOCC2)c1 | 24.9% |
| Cc1ccc(S(=O)(=O)NC(=O)c2cc(C)n(-c3ccccc3)c2C)cc1 | 13.4% |
| COc1ccc(C(=O)Nc2cc(OC)c(Cl)cc2OC)cc1 | 4.7% |
| O=C(CSc1ccc(Br)cc1)N1CCOCC1 | 0% |
| COc1ccc(-n2ncc3c(N4CCC(C)CC4)ncnc32)cc1 | -97.6% |
| O=C(c1ccccc1)c1coc2c1C(=O)c1ccccc1C2=O | 28.9% |
| O=C(c1cc2ccccc2oc1=O)N1CCCCCCC1 | 9.4% |

| SMILES | inhibition |
| --- | --- |
| COc1cc(C(=O)Nc2scc(-c3ccc(C)cc3)c2C(=O)O)cc(OC)c1OC | 42.9% |
| Cc1cc(C2=NNC(=NC3CC3)SC2)c(C)n1Cc1ccco1 | 85.3% (active) |
| CCOC(=O)CNC(=O)CSc1ccc2nnc(-c3ccc(F)cc3)n2n1 | 8.4% |
| CCCCCCn1c(NCC)nc2c1c(=O)n(C)c(=O)n2C | 30% |
| COC(=O)c1sc(S(=O)(=O)N2CCC(C(=O)O)CC2)c(C(=O)OC)c1C | -0.8% |
| CCc1ccccc1NC(=O)CN(C)C(=O)CN1C(=O)NC2(CCCCCC2)C1=O | 9.4% |
| N/C(=N\OC(=O)c1ccccc1)c1ccccn1 | -52.6% |
| COc1ccc(N(CC(=O)N/N=C/c2ccc(N(C)C)cc2)S(=O)(=O)c2ccccc2)cc1 | -57% |
| Cc1cc(C(=O)NCC2COc3ccccc3O2)c2ccccc2n1 (centres undefined) | 17.7% |
| CCN1CCN(CCC(=O)Nc2ccc(F)c(F)c2)CC1 | 1.5% |
| O=C(NC1CCCCCC1)C(=S)NC1CCCCC1 | -56.5% |
| CC(=O)Oc1cccc(N2C(=O)C3CC=CCC3C2=O)c1 (centres undefined) | 2.7% |
| O=c1[nH]c(C2CCN(S(=O)(=O)Cc3ccccc3)CC2)nc2c1nnn2Cc1ccccc1 | 5% |
| O=C(CC1C(=O)NCCN1C(=O)Nc1ccc(Cl)cc1)Nc1ccc(F)cc1 (centres undefined) | 8.1% |
| NC(=O)CSc1nc2ccccc2c(=O)n1Cc1ccccc1 | 5.3% |
| CC(=O)Nc1cc2ccccc2oc1=O | 9% |
| Cc1ccc(-c2nc(-c3ccccn3)no2)cc1 | 84.3% (active) |
| CC(=O)Nc1ccc(S(=O)(=O)Nc2nc3ccccc3nc2N2CCCC2)cc1 | -6% |
| O=S(=O)(Nc1cccc(-c2cn3cccnc3n2)c1)c1ccc(F)cc1 | 0.9% |
| Cc1cc(NC(=O)CSc2ncnc3ccccc23)no1 | 20% |
| CCCCN1C=CC(=C2N=c3cccc([N+](=O)[O-])c3=N2)C=C1 | 7.8% |
| CCC1c2ccc(C)n2CCN1C(=O)Nc1cc(Cl)ccc1OC (centres undefined) | 13.8% |
